The full list was thinned out, with hits kept by preference.
ST2 IL33 inh: inhibitors of human ST2 (IL1RL1) binding to IL-33. 78,000 compounds, 2.3% hits. Q01638. AID 1259354. AlphaLISA ST2-Fc/biotin-IL-33 interaction, 1 h. inhibition, % for hits at 17 µM; in the data active means inhibition above about 30%
Target sequence (Q01638 whole entry, looked up): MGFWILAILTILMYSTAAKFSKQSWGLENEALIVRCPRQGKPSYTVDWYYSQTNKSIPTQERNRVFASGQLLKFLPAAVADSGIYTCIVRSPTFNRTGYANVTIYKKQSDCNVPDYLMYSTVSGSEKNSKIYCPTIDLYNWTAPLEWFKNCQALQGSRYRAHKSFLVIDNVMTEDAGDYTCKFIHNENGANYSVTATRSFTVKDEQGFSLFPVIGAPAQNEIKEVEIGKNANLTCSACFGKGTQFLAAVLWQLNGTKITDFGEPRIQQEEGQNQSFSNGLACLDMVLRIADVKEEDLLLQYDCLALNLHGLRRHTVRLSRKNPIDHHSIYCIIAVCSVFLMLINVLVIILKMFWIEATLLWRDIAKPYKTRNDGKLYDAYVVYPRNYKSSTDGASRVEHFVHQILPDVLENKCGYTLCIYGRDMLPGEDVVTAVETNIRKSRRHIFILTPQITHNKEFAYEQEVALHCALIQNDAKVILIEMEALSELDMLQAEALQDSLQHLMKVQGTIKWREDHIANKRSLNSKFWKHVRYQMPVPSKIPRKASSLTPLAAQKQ
Numbers without * were called inactive; i = inactive; ! = not active in a repeat.

SMILES | ST2 IL33 inh
O=C(Nc1ccc(N2CCCC2)cc1)C(Cl)(Cl)Cl | 38%*
COc1ccc(C(C)c2ccc(OC)cc2)cc1 | i
COCC(=O)N[C@H]1CCN2C(=O)c3cc(-c4cccc(C)c4C)ccc3NC(=O)[C@@H]2C1 | i
COc1ccc(N=Cc2cc3c(cc2O)OC(N)=C(C#N)C3c2cccc(F)c2)cc1 (configuration not stated) | 33%*
COc1cccc(OCCOc2ccc(/C=C3\C(=O)NN(c4ccccc4)C3=O)cc2)c1 | i
COc1cc(/C=C2/SC(=Nc3ccccc3)NC2=O)ccc1OCC#N | 32%*
Cc1cccc(CN2C(=O)c3oc4ccccc4c3OCC2(C)C(=O)NC2CCCC2)c1 (configuration not stated) | i
COCCCNC(=O)CN1C(=O)/C(=C\c2ccc(Cl)cc2)Sc2ccccc21 | i
O=C(NCCCN1CCCCC1)c1cc(=O)[nH]c2ccc(S(=O)(=O)N3CCCC3)cc12 | i
CC(C)Oc1cccc(C(=O)Nc2cc(-c3nc4ncccc4o3)ccc2Cl)c1 | i
Cc1ccc(-c2csc(/C(C#N)=C/c3cccnc3)n2)c(C)c1 | 34%*
COc1cc(CN(C)C2CCN(C)CC2)cc([N+](=O)[O-])c1O | i
O=C(CS(=O)(=O)c1cn(Cc2ccc(Cl)cc2)c2ccccc12)N1CCCCCC1 | i
Cc1ccc(-n2nc3c(c2NC(=O)c2ccc(S(=O)(=O)N(C)C)cc2)CSC3)c(C)c1 | i
O=C(/C=C/c1ccc(-c2ccc([N+](=O)[O-])cc2Cl)o1)c1ccco1 | i
Cn1cncc1-c1nnc([C@H]2CCN(Cc3cccnc3)C2)o1 | i
Cc1ccc(-c2csc(NC(=O)c3cc(=O)c4ccccc4o3)n2)cc1C | i
Cc1c(Cl)c([N+](=O)[O-])cc([N+](=O)[O-])c1N1CCCC1 | 40%*
C[C@@H]1CN(C2(C(=O)N[C@@H]3CNC[C@H]3O)Cc3ccccc3C2)C[C@H](C)O1 | i
COc1ccc(C2SCCN2S(=O)(=O)c2cccc(C(F)(F)F)c2)cc1[N+](=O)[O-] (configuration not stated) | i
Cc1ccccc1OCc1nc(C#N)c(NCc2ccc(F)cc2)o1 | 34%*
COc1ccc2cc3cc(C(=O)Nc4ccccc4F)sc3nc2c1 | 41%*
COc1ccc(-c2cc(C(=O)Nc3sc4c(c3C#N)CCCC4)no2)cc1OC | i
COc1ccc(/C=C2\CC(c3ccccc3)=CC2=O)cc1 | 52%*
CCc1ccccc1-c1nc(OC)nc(OC)n1 | i
SMILES | ST2 IL33 inh
O=[N+]([O-])c1ccc(N2CCN(Cc3ccc(Br)o3)CC2)cc1 | 38%*
Cc1cccc(NC(=O)c2ccc(=O)n(Cc3ccc(F)cc3)c2)c1 | i
O=C(c1ccc(O)c([C@@H]2O[C@H](CO)[C@@H](O)[C@H](O)[C@H]2O)c1O)C(O)Cc1ccc(O)cc1 (some centres not stated) | i
COc1cccc2cc(C(N)=O)c(=Nc3cccc(C)c3)oc12 | i
Cc1nn(-c2ccccc2)c2c1C(c1cccnc1)C(C#N)=C(N)O2 (configuration not stated) | i
CC1=C(C(=O)Nc2cc(C)ccn2)C(c2cccs2)C2=C(CCCC2=O)N1 (configuration not stated) | i
CCCSc1ncc(-c2nccn2CCc2scnc2C)cn1 | i
COc1ccc(NC(=O)N[C@H]2C[C@H]3C(=O)N[C@H](Cc4ccccc4)C(=O)N3C2)cc1 | i
COc1ccc(C(=O)N[C@H]2CO[C@H]3[C@@H]2OC[C@@H]3n2nnnc2Oc2cccc(N3CCOCC3)c2)cc1 | i
Cc1cc(C)cc(NC(=O)Cn2cnc3c(oc4ccccc43)c2=O)c1 | i
O=C1Nc2ccccc2N(O)N1c1cccc(Br)c1 | i
COc1ccccc1C(CC(=O)O)c1ccc2c(c1)OCO2 (configuration not stated) | i
c1ccc(CCCN2CCOCC2)cc1 | i
COc1cc(C(=O)N2CCN=C2SCc2ccc(Cl)cc2)cc(OC)c1OC | i
Cc1cc(Nc2cccc(C(F)(F)F)c2)n2ncnc2n1 | i
O=C(C#Cc1ccc([N+](=O)[O-])cc1)c1ccccc1 | 33%*
CC1CCCCN1CCNC(=O)c1ccc2c(c1)NC(=O)C(N1CCCCC1)S2 (configuration not stated) | i
Cc1ccc(-n2c(C)nc3c(cnn3-c3ccc(F)cc3)c2=O)cc1 | i
COc1cccc(Nc2cc(C)nc3ccc(Cl)cc23)c1 | i
Cc1ccc(Nc2c(-c3ccc(Cl)cc3)nc3cnccn23)cc1 | i
CC(C)CCNS(=O)(=O)c1ccc2c(c1)CCN2C(=O)C1CC1 | i
CCOc1ccc(OCC)c(S(=O)(=O)N2CCN(c3nc(C)cc(N4CCOCC4)n3)CC2)c1 | i
COc1ccc(C(=O)c2nc3ccccc3n2C)cc1 | i
Cc1cc2c(cc1[N+](=O)[O-])-c1ncccc1C2=Nc1ccccc1 | 32%*
CC(=O)NC(C(N)=O)C(SCc1ccccc1)c1c[nH]c2ccccc12 (configuration not stated) | i
O=C(Nc1ccccc1)N[C@H]1[C@H](O)[C@@H](Oc2ccccc2)[C@@H]2OC[C@H]1O2 | i
CN(C)C(=O)c1cncc(N2CCC(N3CCCC(C(=O)N4CCCC4)C3)CC2)n1 (configuration not stated) | i
CCOc1ccccc1-c1c(C#N)c(N)nc(OC)c1C#N | i

High-throughput results deposited in PubChem BioAssay by Paczesny and Yang Labs, IUPUI and University of Michigan.
